TIM10 inh: growth inhibitors of TIM10 yeast strain. inhibition, % at 10 µM. AID 463195. S. cerevisiae TIM10 strain growth, BacTiter-Glo luminescence, 24 h. actives 1.4% (n = 330,000);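 active = inhibition of 40% or more at the single tested concentration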;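 also: wild-type TIM10 isogenic control strain grown at permissive 25 °C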
tim23-1 inh: growth inhibitors of tim23-1 mutant yeast; S. cerevisiae tim23-1 growth, BacTiter-Glo luminescence, 24 h; inhibition, % at 20 µM; actives 1.3% (n = 330,000); AID 463212;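 active = growth inhibition of the mutant yeast at or above 50%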;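 also: temperature-sensitive mutant grown at 25 °C; plate controls were DMSO-treated mutant yeast for no effect and medium wells lacking yeast for full effect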
NALP3 yeast inh: blocks the NALP3 inflammasome reconstituted in yeast | inhibition, % at 10 µM | AID 2825 | Yeast reconstituted NLRP3/ASC/caspase-1, beta-gal luminescence, 24 h | actives 0.39% (n = 330,000);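 active = inhibition of 50% or more; inactive = inhibition below 50%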;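 also: plate controls were induced DMSO wells for no effect and uninduced yeast grown without galactose for full effect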
PfHsp90 yeast 2: reduces growth (ATP signal) of yeast expressing P. falciparum Hsp90 | actives 0.32% (n = 310,000) | S. cerevisiae expressing PfHsp90, BacTiter-Glo ATP, 48 h; yeast lacking PDR1 and PDR3 efflux regulators | inhibition, % at 9.4 µM | AID 504621;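 active = every replicate shows inhibition above about 80%, whatever the replicate mean, limit read from the data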;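 also: 0% = DMSO neutral controls and 100% = 20 µM radicicol positive controls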
SKKanGAS inh: inhibitors of SKKanGAS S. pyogenes growth in kanamycin (SK-promoter or general growth effect); BacTiter-Glo, 6 h; actives 1.3% (n = 300,000); AID 1662; inhibition, % at 7.5 µM;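 active = mean replicate score, as percent of positive control median, at least 50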;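 also: strain carries kanamycin resistance gene driven by streptokinase promoter and grows in 40 µg/ml kanamycin; loss of luminescence reflects streptokinase promoter inhibition or plain growth inhibition; 0% = median of DMSO wells and 100% = positive control at its reference dose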
tim10-1 inh: growth inhibitors of tim10-1 mutant yeast. AID 463190. inhibition, % at 20 µM. S. cerevisiae tim10-1 ts strain growth, BacTiter-Glo, 24 h. actives 2.2% (n = 330,000);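 active = inhibition of at least 40%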;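 also: mutant grown at 25 °C; 0% = DMSO wells with yeast and 100% = wells holding no yeast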
tim10-1 conf: confirmation of tim10-1 mutant yeast growth inhibitors; shares compounds with tim10-1 inh; S. cerevisiae tim10-1 ts strain growth, BacTiter-Glo, 24 h; inhibition, % at 20 µM; actives 56% (n = 7,400); AID 463213;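 active = inhibition of yeast growth at or above a set limit in either of two repeat tests at 20 µM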;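 also: tim10-1 mutant grown at permissive 25 °C to find synthetic lethal compounds; 0% = DMSO yeast wells and 100% = medium wells without yeast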
* = called active by the depositor; ? = inconclusive; / = not tested or not shown; ! = not active in a repeat. Sampled rows, rich in hits. Any-hit rate of the full collection: about 4.5%.

SMILES	TIM10 inh	tim23-1 inh	NALP3 yeast inh	PfHsp90 yeast 2	SKKanGAS inh	tim10-1 inh	tim10-1 conf
CC(=O)N(\C=C/C=C/C=C1\Sc2ccccc2C1=O)c1ccccc1	33	29	26	-3	9	41*	46*
COc1ccc2cc(C(=O)N3CCN(c4ccccc4F)CC3)[nH]c2c1	6	21	16	-27	-10	23	/
COC(=O)c1ccc(/C=C/c2ccc3cccc(OC)c3n2)cc1	6	28	15	-4	?	28	/
CCCN(CCC)C(=O)c1cc(-c2ccc3c(c2)OCO3)nc2ccccc12	24	42	2	-9	0	45*	11
S=c1[nH]nc(-c2ccccc2)n1/N=C/c1cccc(Br)c1	28	31	18	-12	11	36	/
O=C(CSCc1cccc(F)c1)N1CCN(c2ccccc2)CC1	11	23	23	-4	-3	43*	15
CCOc1ccc(NC(=O)CN(C)C(=O)CCNC(=O)c2ccccc2Cl)cc1OCC	3	-13	14	-8	0	-23	/
O=C(N/N=C/c1cc(O)ccc1[N+](=O)[O-])c1ccc2c(c1)OCCO2	7	-6	12	8	-20	-6	/
Cc1ccc(N2C(=O)CC(SCC(=O)Nc3ccc(S(N)(=O)=O)cc3)C2=O)cc1 (centres undefined)	1	24	29	4	4	29	/
Cc1ccc(NC(=O)c2cc(-c3cccs3)nc3ccccc23)nc1	16	22	-3	-17	0	3	/
COc1cccc(-c2nn(C)c3sc(C(=O)NCc4ccc(C)cc4)cc23)c1	21	7	15	-35	20	17	/
Cc1ccnc(NC(=O)c2ccc(C(=O)c3ccccc3)cc2)c1	-4	27	20	12	-15	9	/
Cc1cc(C(=O)COc2ccccc2[N+](=O)[O-])c(C)n1C1CC1	21	23	3	-40	-1	44*	27
CCOc1ccc(C(=O)NCC(=O)N2CCCC2)cc1	7	0	13	-17	-2	0	/
CN1CCN(NC(=O)Nc2ccc(Br)cc2Cl)CC1	3	-4	13	-11	3	-7	/
O=C(NNC(=S)Nc1cccc(C(F)(F)F)c1)c1cccc(Cl)c1	36	41	12	-15	-3	50*	46*
Cc1ccc(-c2noc(C3CCCN(C(=O)c4ccc(C(C)(C)C)cc4)C3)n2)o1 (centres undefined)	25	19	4	-5	5	20	/
CCC(=O)N1CCc2cc(S(=O)(=O)N(C)c3ccc(Br)cc3)ccc21	-3	-3	-4	-13	-9	-22	/
Cc1cc(C)c2nc(N3CCCN(C(=O)c4ccco4)CC3)c(C#N)cc2c1	23	37	6	17	-1	47*	32*
CSc1ccc(NC(=O)NCc2cccnc2)cc1	3	-11	0	-2	5	-17	/
CCOc1ccccc1NC(=O)C(NCCN(C)C)c1ccccc1 (centres undefined)	-2	-4	-8	10	1	8	/
O=C(CN1C(=O)NC2(CCCC2)C1=O)NNC(=O)c1ccc(Cl)cc1	2	11	14	-6	/	2	/
O=C(NNC(=O)c1cc(Br)c(Br)s1)c1ccncc1	4	9	16	-19	/	8	/
O=C(OCC(=O)N1CCOCC1)c1ccc(Cl)c(S(=O)(=O)N2CCc3ccccc32)c1	11	24	3	0	/	16	/
CCOc1ccc(-n2ccnc(SCC(=O)NCc3cccc(OC)c3)c2=O)cc1	10	20	4	/	0	43*	11
SMILES	TIM10 inh	tim23-1 inh	NALP3 yeast inh	PfHsp90 yeast 2	SKKanGAS inh	tim10-1 inh	tim10-1 conf
Cc1ccc(OCC(=O)O/N=C(\N)Cc2cccs2)cc1C	23	38	38	-28	12	44*	29
Cc1ccc(C(=O)OC(C)C(=O)Nc2ccc(Cl)cn2)s1 (centres undefined)	14	34	-18	-9	/	32	/
COc1ccc(/C=N/Nc2nc3ccccc3[nH]2)cc1OC	-19	-20	8	-1	3	10	/
O=C(COC(=O)c1cccc(S(=O)(=O)N2CCc3ccccc3C2)c1)NCc1ccco1	1	3	19	12	-4	41*	12
O=C(CN1C(=O)CCS(=O)(=O)c2ccccc21)Nc1ccccc1F	0	8	1	16	2	20	/
CC(C)(C)C(=O)N1CCN(c2nc3ccccc3s2)CC1	2	25	23	-1	-8	47*	-9
CCOC(=O)CC(NS(=O)(=O)c1ccc2[nH]cc(C(=O)O)c(=O)c2c1)c1ccc(OCC)c(OC)c1 (centres undefined)	-5	19	8	-10	-7	21	/
CCN(CC)c1ccc(-c2nnc(SCC(=O)Nc3ccccc3C#N)n2-c2ccccc2)cc1	20	30	9	1	28	42*	20
C=CC(C)(C)c1c(O)c(CC=C(C)C)c(O)c2c(=O)c3ccc(O)c(O)c3oc12	-1	43	-4	105*	103*	44*	29*
O=C(CCN1C(=O)S/C(=C\c2ccccc2)C1=O)N1CCCCC1	8	38	9	11	14	44*	39*
CCN(CC)CCNCC1C(=O)O[C@@H]2C[C@@]3(C)CCC[C@H](C)C3=C[C@H]12 (some centres undefined)	24	44	13	3	-2	51*	37*
COc1cccc(Nc2ncnc3c2cnn3-c2cccc(C)c2)c1	-27	1	9	/	31	6	/
CCc1ccc(-n2c(Cc3ccccc3)n[nH]c2=S)cc1	13	31	13	/	-15	48*	27
COc1cccc(C2C3=C(CC(C)(C)CC3=O)Nc3cc4c(cc32)OCO4)c1 (centres undefined)	-14	28	-3	24	-5	44*	11
Cc1ccc(-n2ccnc(SCC(=O)NC3CCCCC3)c2=O)cc1F	4	31	5	/	-6	44*	13
COc1ccc(Nc2cnn(-c3nc4ccccc4s3)c(=O)c2Cl)cc1	/	/	/	96*	14	/	/
Cc1nc(Oc2ccccc2)c2oc3ccccc3c2n1	13	6	0	-4	4	42*	24
CCCN1C(=O)/C(=C/c2ccc(N3CCCC3)c(C)c2)NC1=S	28	21	-1	-44	33	38	/
COc1ccc(C(=O)O/N=C(\N)c2ccc(Cl)cc2)cc1	31	38	27	-12	-7	44*	46*
CCOC(=O)c1c(NC(=O)CN2C(=O)NC(C)(c3ccc(OC(F)F)cc3)C2=O)sc(C)c1C (centres undefined)	18	22	21	2	16	43*	27

Assay outcomes deposited in PubChem by several laboratories.
